Structures are written as SMILES. The campaign covered roughly 96,000 compounds. About 1,200 (1.2%) were called active. Cut-off read from the data, not from the text of the source: active = activation fold above about 2; inactive = the rest. This excerpt belongs to a sample that is enriched for actives.

Chain of Alkaline phosphatase, placental type (Homo sapiens) (P05187 whole entry, looked up): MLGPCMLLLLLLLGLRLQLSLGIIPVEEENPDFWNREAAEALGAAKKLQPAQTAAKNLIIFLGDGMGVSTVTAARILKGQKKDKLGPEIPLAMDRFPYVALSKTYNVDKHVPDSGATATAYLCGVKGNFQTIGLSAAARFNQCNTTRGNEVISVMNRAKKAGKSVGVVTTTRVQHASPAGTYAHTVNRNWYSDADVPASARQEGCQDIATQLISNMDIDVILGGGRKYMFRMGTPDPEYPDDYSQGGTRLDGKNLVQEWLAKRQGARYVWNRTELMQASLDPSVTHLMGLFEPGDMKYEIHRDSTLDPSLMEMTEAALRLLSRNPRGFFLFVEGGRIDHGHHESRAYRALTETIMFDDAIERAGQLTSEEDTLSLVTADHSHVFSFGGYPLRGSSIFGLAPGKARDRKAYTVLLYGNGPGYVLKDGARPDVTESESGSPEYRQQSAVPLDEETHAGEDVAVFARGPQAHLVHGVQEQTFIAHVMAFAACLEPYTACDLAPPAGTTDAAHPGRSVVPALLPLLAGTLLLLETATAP

The assay addresses Alkaline phosphatase, placental type (Homo sapiens) (UniProt P05187). Briefly: activation of human placental alkaline phosphatase – biochemical, luminescence, HTS (AID 696). The note with it: purified PLAP enzyme, luminescent substrate read-out; at 20 µM; stronger effect = higher value.
Regarding `O=C(OCN1C(=O)c2ccccc2C1=O)/C(=C\c1ccco1)NC(=O)c1ccccc1`, the activation fold is 1.1 (inactive).

For `Cc1nnc(NC(=O)CCCOc2ccccc2)s1`, the activation fold was 1 (inactive).

As for `COc1ccccc1Nc1nc(N)nc(CN(C)C2CCCCC2)n1`, the activation fold is 1.3 (inactive).

With `Cc1ccc(-c2cnc(NC(=O)CCC(=O)N(C)Cc3ccccc3)n2C)cc1`, the activation fold was 1.5 (inactive).

`COc1ccc(C2CC(=O)n3c(nc4ccccc43)S2)cc1OC` (stereo not drawn): the activation fold was 1.1 (inactive).

Regarding `Cc1c(CCO)c(=O)[nH]n1C(=O)c1c(F)cccc1F`, the activation fold was 0.9 (inactive).

For the compound `CCOc1cccc(-n2nnnc2-c2ccc(OC)cc2)c1`, the activation fold is 1.4 (inactive).

For the compound `C1=C(CCNc2ncnc3c2cnn3-c2ccccc2)CCCC1`, the activation fold was 0.7 (inactive).

On to `O=C(CCCN1C(=O)c2cccc3cccc(c23)C1=O)N1CCN(Cc2ccc3c(c2)OCO3)CC1`, for which the activation fold was 1.6 (inactive).

Regarding `CC1(C)CC(=O)C2=C(C1)N=C1SCCC(=O)N1C2c1ccc(C(F)(F)F)cc1` (stereo not drawn), the activation fold is 1.2 (inactive).

`c1ccc(CCc2nc(-c3ccncc3)no2)cc1`: the activation fold was 0.9 (inactive).

For `Oc1c(C(c2ccco2)N2CCC3(CC2)OCCO3)sc2ncnn12` (stereo not drawn), the activation fold was 1.7 (inactive).

As for `CCOC(=O)c1sc(NC(=O)CSc2nnc(-c3ccco3)o2)c(C(=O)OCC)c1C`, the activation fold is 1 (inactive).

As for `CCCc1ccc(OCC(=O)NNC(=S)NC(=O)c2ccco2)cc1`, the activation fold was 1.2 (inactive).

Consider `COc1cccc(N2C(=O)CC(N3CCN(S(=O)(=O)c4ccccc4)CC3)C2=O)c1` (stereo not drawn), for which the activation fold is 1.4 (inactive).

Take `NC(CSC12CC3CC(CC(C3)C1)C2)C(=O)O` (stereo not drawn): the activation fold was 2 (active).

As to `COc1ccc(C(=O)NC(=S)NNC(=O)CCc2ccccc2)cc1`, the activation fold is 1 (inactive).

`O=C(Nc1nnc(CCOCCOCCc2nnc(NC(=O)c3ccco3)s2)s1)c1ccco1`: the activation fold is 2 (active).

As for `CCN(CC)C(=O)CSC1c2ccccc2C(=O)N1c1ccccc1` (stereo not drawn), the activation fold was 1.1 (inactive).

On to `O=C(Nc1cc(C(F)(F)F)ccc1Cl)c1cc2nc3c(c(C(F)(F)F)n2n1)CCCC3`, for which the activation fold was 1.6 (inactive).

As for `COc1ccccc1OCc1nc2ccccc2s1`, the activation fold was 1 (inactive).

For `Cc1cccc(N(CC(=O)N2CCOCC2)S(C)(=O)=O)c1`, the activation fold was 0.8 (inactive).

On to `C=C(C)COc1ccc(-c2n[nH]c(C)c2-c2ccccc2OC)c(O)c1`, for which the activation fold is 1 (inactive).

As to `CCN1CCN(C(c2cccnc2)c2cc(Cl)c3cccnc3c2O)CC1` (stereo not drawn), the activation fold was 1.7 (inactive).

For `Cc1cccc(NC(=O)CSc2nnc(CCCCCNC(=O)OC(C)(C)C)o2)c1C`, the activation fold was 2.4 (active).

Turning to `Cc1[nH][nH]c(=O)c1N=Nc1ccccc1`, the activation fold is 1.1 (inactive).

For `CO/N=C(/CS(=O)(=O)c1ccc(Br)cc1)c1ccc(OC)cc1`, the activation fold is 1.6 (inactive).

Regarding `CCOc1ccccc1Oc1cn[nH]c1-c1ccc(OC)cc1O`, the activation fold is 2.8 (active).

In the case of `CCc1c(C)nc2cc(C)[nH]n2c1=O`, the activation fold is 0.9 (inactive).

On to `Cc1c(C(=O)CN2CCOCC2)[nH]c2ccccc12`, for which the activation fold was 0.9 (inactive).

Regarding `COc1cc2c(cc1NC(=O)CN1CCN(S(=O)(=O)c3ccc(F)cc3)CC1)oc1ccccc12`, the activation fold is 2.2 (active).

With `CC(C)(C)c1ccc(C(=O)NNC(=O)Cc2ccccc2)cc1`, the activation fold was 2.1 (active).

For `COc1ccc(OCC(=O)NNC(=O)c2ccc(-c3ccccc3)cc2)cc1`, the activation fold is 1.5 (inactive).

For the compound `O=c1c2ccccc2nc(CSc2nnnn2-c2ccccc2)n1-c1ccccc1`, the activation fold was 0.9 (inactive).

Consider `Cc1cc(C)cc(OCc2nnc(SCC(=O)Nc3ccccc3)o2)c1`, for which the activation fold was 0.8 (inactive).

On to `O=C(CCOc1ccccc1)NCc1ccccc1`, for which the activation fold was 0.8 (inactive).

For the compound `CC(=O)c1ccc(OCCN2CCOCC2)cc1`, the activation fold was 0.9 (inactive).

Turning to `COCCCn1c(SCc2cccc(OC)c2)nc2cc(OC)c(OC)cc2c1=N`, the activation fold was 1.5 (inactive).

On to `CCN(CC)S(=O)(=O)c1ccc2nc(CSc3nnnn3-c3ccc(O)cc3)[nH]c2c1`, for which the activation fold was 2.7 (active).

With `Cc1ccc(S(=O)(=O)Nc2nc(C)cc(-n3nc(C)cc3C)n2)cc1`, the activation fold is 1.4 (inactive).

Take `CN(Cc1ccccc1)c1nc2c(c(=O)[nH]c(=O)n2C)n1CCSc1nc2ccccc2[nH]1`: the activation fold is 2 (active).

Consider `Cc1ccccc1NC(=O)c1ccccc1NS(=O)(=O)c1cccc2cccnc12`, for which the activation fold was 1.3 (inactive).

`Cc1ccc(NC(=S)NC(NC(=O)Cc2cccc3ccccc23)C(Cl)(Cl)Cl)cc1` (stereo not drawn): the activation fold was 0.6 (inactive).

As for `COc1ccccc1CCNC(=O)c1cnccn1`, the activation fold is 1.2 (inactive).

Regarding `O=C(Nc1cccc(Cl)c1)Nc1nnc(-c2ccccc2)o1`, the activation fold was 1.1 (inactive).

Take `CCOC(=O)c1[nH]c2ccc(OC)cc2c1NC(=O)N1CCOCC1`: the activation fold was 1.1 (inactive).

`Cc1sc(NC(=S)NC(=O)c2cccs2)nc1-c1ccc(CC(C)C)cc1`: the activation fold is 1.5 (inactive).

Regarding `Oc1c(C(c2ccccn2)N2CCOCC2)ccc2cccnc12` (stereo not drawn), the activation fold was 2.2 (active).

With `COC(=O)c1ccc(CSc2nnc(NC(C)C)s2)cc1`, the activation fold was 0.9 (inactive).

In the case of `COc1ccc(Cl)cc1NC(=O)c1oc(C)nc1C`, the activation fold is 1.4 (inactive).

On to `COc1cccc2c1OCC1COc3c(c(=O)n(C)c(=O)n3C)C21` (stereo not drawn), for which the activation fold was 1 (inactive).

With `COc1ccc(NC(=O)C(CC(C)C)NS(=O)(=O)c2ccc3c(c2)CCN3C(C)=O)cc1OC` (stereo not drawn), the activation fold is 0.8 (inactive).

In the case of `O=C(Nc1ccc(-n2ccnc2P(=O)(O)c2ccccc2)cc1)c1ccccc1Br`, the activation fold is 2.1 (active).

As to `O=C(CN1C(=O)C2C3C=CC(C3)C2C1=O)NCCc1ccccc1Cl` (stereo not drawn), the activation fold was 0.9 (inactive).

As to `COc1cccc(OCc2cc(/C=N/NC(=O)c3nc(Cl)c(Cl)c(N)c3Cl)ccc2OC)c1`, the activation fold was 1.5 (inactive).

`O=C(COC(=O)c1ccc(Oc2ccccc2)cc1)Nc1nnc(-c2ccccc2)o1`: the activation fold is 2 (active).

In the case of `Cc1noc(C)c1C(=O)N(CC(=O)NC1CCCC1)Cc1ccccc1F`, the activation fold was 1 (inactive).

For the compound `CC(Oc1ccc(F)cc1F)C(=O)/C=C/N(C)C` (stereo not drawn), the activation fold is 1.2 (inactive).

Turning to `COC(=O)c1ccc(NC(=O)c2ccco2)cc1`, the activation fold was 0.8 (inactive).

In the case of `CCC(C)(C)c1ccc(Oc2ccc(NC(=O)COC(=O)C3=COCCO3)cc2)cc1`, the activation fold is 2.9 (active).

For `CC(C)(C)N1CC(c2nc3ccccc3n2Cc2ccc(F)cc2)CC1=O` (stereo not drawn), the activation fold is 1.1 (inactive).

Regarding `COc1ccc(S(=O)(=O)Nc2ccc3oc(C)c(C(C)=O)c3c2)cc1`, the activation fold is 1.3 (inactive).

`COc1ccc(CCNC(=O)COC(=O)c2ccc[nH]c2=O)cc1`: the activation fold was 1 (inactive).

Take `COc1cc(OC)c(C(=O)NC2CCCCCC2)cc1OC`: the activation fold was 1.7 (inactive).

On to `CC(C)(C)c1ccc(C(=O)CSc2ncn[nH]2)cc1`, for which the activation fold was 1.5 (inactive).

As for `Cc1[nH]c(=O)c(C(=O)/C=C/c2ccccc2)c2c1CCCC2`, the activation fold was 1.2 (inactive).

Regarding `Cc1cccc(N2C(=O)SC(N(CC(=O)O)c3cccc(C)c3)C2=O)c1` (stereo not drawn), the activation fold is 2.2 (active).

Consider `Clc1ccc(-c2nnc(-c3ccccc3)nc2N2CCSCC2)cc1`, for which the activation fold is 1.4 (inactive).

On to `Cc1nn(C)cc1C(=O)NNC(=S)Nc1ccc(Cl)cc1`, for which the activation fold is 2.2 (active).

Turning to `O=C(O)CSCNC(=O)CC12CC3CC(CC(C3)C1)C2`, the activation fold is 1.2 (inactive).

As for `N/C(=N\OC(=O)CCc1ccccc1)c1ccc(Cl)cc1`, the activation fold is 0.9 (inactive).

With `Cn1c(-c2sc3cc(C(F)(F)F)cnc3c2-c2ccccc2)n[nH]c1=S`, the activation fold is 2.6 (active).

Take `Cc1cccc(N(CC(=O)N=Nc2c(O)[nH]c3ccccc23)S(C)(=O)=O)c1C`: the activation fold is 1.9 (inactive).

For `CCOC(=O)c1c(NC(=O)CCCN2CCOCC2)sc2c1CC(C)(C)OC2`, the activation fold was 1.5 (inactive).

Regarding `Cc1[nH]n(-c2cccc(Cl)c2)c(=O)c1-c1ccc(Cl)cc1`, the activation fold is 1 (inactive).

For the compound `c1ccc2c(C[n+]3csc4ccccc43)cccc2c1`, the activation fold is 1.1 (inactive).

As for `CCOC(=O)C1=NNC2(c3ccc(Cl)cc3)C(=O)N(c3cc(C)cc(C)c3)C(=O)C12` (stereo not drawn), the activation fold is 1.1 (inactive).

In the case of `O=C(CN1C(=O)COc2ccccc21)NCCN1CCc2ccccc2C1`, the activation fold was 1.3 (inactive).

On to `COc1ccc(C2N=C(N)N=C(N)N2c2ccccc2)cc1OC` (stereo not drawn), for which the activation fold was 2.5 (active).

For the compound `O=C(CN1C(=O)C2C3C=CC(C3)C2C1=O)Nc1nc(-c2ccccn2)cs1` (stereo not drawn), the activation fold is 2.3 (active).

Consider `O=C(Nc1ncccn1)c1cccs1`, for which the activation fold is 0.9 (inactive).

Take `Cc1cccc(N2C(=O)c3cccnc3C2=O)c1`: the activation fold is 1 (inactive).

In the case of `COc1ccc(NC(=O)CN2CCN(S(=O)(=O)c3ccc(F)cc3)CC2)cc1Cl`, the activation fold is 1.1 (inactive).

With `COc1ccc2c(CC(=O)Nc3nnc(C4CC4)s3)coc2c1`, the activation fold is 0.9 (inactive).

For `CCOc1ccc(C(=O)NC(C(=O)NCc2ccccn2)C(C)C)cc1` (stereo not drawn), the activation fold is 0.9 (inactive).

Consider `CN(C)S(=O)(=O)c1ccc(NC(=O)COC(=O)c2n[nH]c3ccccc23)cc1`, for which the activation fold was 1 (inactive).

With `CCOC(=O)N1CCN(C(=O)CSc2ccc(Cl)cc2)CC1`, the activation fold is 1.4 (inactive).

As to `CONC(=O)c1cc(OCC(F)(F)F)ccc1OCC(F)(F)F`, the activation fold was 1 (inactive).

On to `CC1CCCN(C(C(=O)Nc2ccc(C(C)C)cc2)c2ccc3c(c2)OCO3)C1` (stereo not drawn), for which the activation fold is 1.6 (inactive).

As for `O=C(CCCC(=O)N(CC(=O)NC1CCCC1)Cc1ccccc1Cl)Nc1ccccn1`, the activation fold was 2 (active).

Turning to `COc1ccc(CC(=O)Nc2nc3n(n2)C(c2ccccc2)CC(=O)N3)cc1OC` (stereo not drawn), the activation fold is 1.5 (inactive).

On to `Cc1nc2nc(C)c(CCC(=O)N3CCN(c4ccccc4)CC3)c(C)n2n1`, for which the activation fold was 0.8 (inactive).

On to `O=C(/C=C/NNC(=O)c1cccc(Br)c1)c1ccccc1`, for which the activation fold is 2 (active).

As for `O=C(NCCCN1CCOCC1)c1cc2c(s1)CCC2`, the activation fold was 1.3 (inactive).

For `O=C(CSc1nnc(-c2ccco2)o1)NCC(=O)c1ccccc1`, the activation fold was 1.2 (inactive).

Take `Cc1ccc(/C=N\n2c(-c3ccccc3)n[nH]c2=S)s1`: the activation fold was 1.3 (inactive).

Regarding `CCC1Oc2ccc(Cl)cc2N(CC(=O)O)C1=O` (stereo not drawn), the activation fold was 1 (inactive).

Regarding `Cc1cc([N+](=O)[O-])ccc1NCc1cccc([N+](=O)[O-])c1`, the activation fold was 1 (inactive).

Consider `O=C(c1cccnc1NCc1ccccc1)N1CCOCC1`, for which the activation fold is 0.9 (inactive).

Regarding `O=C(CN1C(=O)CC(c2ccccc2)=Nc2ccccc21)NC1CCCCC1`, the activation fold was 1 (inactive).

For `COc1ccccc1NS(=O)(=O)N(C)C`, the activation fold was 0.8 (inactive).

As to `CCC(O)CNc1nc(-n2nc(C)cc2C)nc2sc3c(c12)CC(C)(C)OC3` (stereo not drawn), the activation fold was 1 (inactive).

With `Cc1cc(N2CCN(S(=O)(=O)c3ccc(C)c(C)c3)CC2)c2ccccc2n1`, the activation fold was 2.1 (active).

The values are drawn from PubChem BioAssay AID696 (Sanford-Burnham Center for Chemical Genomics, 2007).
